Results: PubChem BioAssay (Tox21)
Inconclusive results are not listed. Active and inactive are the calls of the source. Unless noted, the call rests on the fitted dose curve; in most records, active means well fitted curve in the direction sought with a large enough effect in the repeat runs; inconclusive means weak or mixed curves; inactive means no such curve, though single readings can be large; an effect the other way counts as inactive or inconclusive.

What was measured:
[1] = qHTS assay to identify small molecule agonists of the peroxisome proliferator-activated receptor delta (PPARd) signaling pathway - cell viability counter screen (AID 743211); further: nearly all actives have a fitted effect of over 55% in size
Summary of the method: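 qHTS cell viability: PPARd-bla HEK293H; 17 h cpd, 37C; CellTiter-Glo, luminescence at 30 min RT.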

[2] = target: Peroxisome proliferator-activated receptor delta (Homo sapiens) (UniProt Q03181); assay: qHTS assay to identify small molecule agonists of the peroxisome proliferator-activated receptor delta (PPARd) signaling pathway (AID 743212; calls by dose curve)
Chain of Peroxisome proliferator-activated receptor delta (Homo sapiens) (Q03181 whole entry, looked up): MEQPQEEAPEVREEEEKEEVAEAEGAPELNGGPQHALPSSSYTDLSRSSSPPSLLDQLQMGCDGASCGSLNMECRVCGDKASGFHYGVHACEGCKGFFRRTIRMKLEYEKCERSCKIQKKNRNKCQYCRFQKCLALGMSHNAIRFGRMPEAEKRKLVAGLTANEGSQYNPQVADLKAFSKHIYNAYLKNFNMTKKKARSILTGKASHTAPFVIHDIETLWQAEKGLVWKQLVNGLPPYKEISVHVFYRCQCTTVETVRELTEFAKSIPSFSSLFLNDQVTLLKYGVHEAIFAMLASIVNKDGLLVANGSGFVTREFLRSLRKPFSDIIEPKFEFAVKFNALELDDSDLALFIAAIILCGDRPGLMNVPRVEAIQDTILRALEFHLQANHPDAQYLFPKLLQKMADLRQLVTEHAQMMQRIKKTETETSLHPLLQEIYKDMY
Summary of the method: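 Steps: seed PPARd-bla HEK293H cells; incubate 5 h, 37 C, 5% CO2; add compounds in DMSO; incubate, 37 C; add LiveBLAzer B/G FRET substrate; hold 2 h at room temperature; measure fluorescence.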

[3] = qHTS assay to identify small molecule antagonists of the peroxisome proliferator-activated receptor delta (PPARd) signaling pathway - cell viability counter screen (AID 743213); further: nearly all actives have a fitted effect of over 50% in size
Summary of the method: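 In this counter screen, HEK293H cells carrying a UAS-beta-lactamase reporter are co-treated with test compounds and 300 nM L165041 (final) for 17 h at 37 C; cell viability is quantified by CellTiter-Glo luminescence.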

[4] = qHTS assay to identify small molecule agonists of the farnesoid-X-receptor (FXR) signaling pathway - cell viability counter screen (AID 743218); further: nearly all actives have a fitted effect of over 45% in size
Summary of the method: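 Luminescence from CellTiter-Glo, read after 30 min at RT, reports viability of GeneBLAzer FXR-UAS-bla HEK 293T cells treated 16 h with compounds in the wells used for the beta-lactamase reporter.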

[5] = qHTS assay to identify small molecule antagonists of the farnesoid-X-receptor (FXR) signaling pathway - cell viability counter screen (AID 743221; active means well fitted cell-killing curve with a large enough effect in the repeat runs, not every such curve was filed as active; further: nearly all actives have a fitted effect of over 50% in size)
Summary of the method: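 After a 5 h settling period, FXR-bla HEK 293T cells receive compound and chenodeoxycholic acid (50 uM final) and incubate 16 h at 37 C; CellTiter-Glo luminescence, read after 30 min at room temperature, reports cell viability.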

[6] = target: Vitamin D3 receptor (Homo sapiens) (UniProt P11473); assay: qHTS assay to identify small molecule agonists of the vitamin D receptor (VDR) signaling pathway (AID 743222; calls by dose curve)
Chain of Vitamin D3 receptor (Homo sapiens) (P11473 whole entry, looked up): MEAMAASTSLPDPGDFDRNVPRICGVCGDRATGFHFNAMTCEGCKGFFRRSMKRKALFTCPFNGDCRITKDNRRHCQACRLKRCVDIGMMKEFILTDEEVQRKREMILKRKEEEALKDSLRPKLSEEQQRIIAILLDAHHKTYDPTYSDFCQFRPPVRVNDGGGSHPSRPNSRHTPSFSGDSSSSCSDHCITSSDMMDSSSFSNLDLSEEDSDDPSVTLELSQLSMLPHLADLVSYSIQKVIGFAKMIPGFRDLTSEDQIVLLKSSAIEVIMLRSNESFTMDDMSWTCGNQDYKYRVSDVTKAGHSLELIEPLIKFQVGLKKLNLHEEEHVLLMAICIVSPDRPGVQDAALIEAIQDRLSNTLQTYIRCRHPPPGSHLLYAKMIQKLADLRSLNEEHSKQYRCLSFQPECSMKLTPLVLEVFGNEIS
Summary of the method: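 Beta-lactamase reporter readout (LiveBLAzer B/G FRET, 2 h RT) in VDR-bla cells after 16 h compound treatment at 37C, 5% CO2; cells pre-incubated 4 h before pin transfer of DMSO solutions.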

[7] = target: Vitamin D3 receptor (Homo sapiens) (UniProt P11473); assay: qHTS assay to identify small molecule antagonists of the vitamin D receptor (VDR) signaling pathway (AID 743223; active means well fitted inhibition curve with a large enough effect in the signal ratio in the repeat runs, not every such curve was filed as active; the % refers to the signal ratio)
Summary of the method: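 Reporter line VDR-bla; stimulus 1alpha,25-(OH)2 vitamin D3, 3 nM final; compound co-addition, 16 h 37C/5% CO2; LiveBLAzer B/G substrate 2 h RT; fluorescence intensity.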

[8] = qHTS assay to identify small molecule agonists of the vitamin D receptor (VDR) signaling pathway - cell viability counter screen (AID 743224); further: series mostly up to about 63 µM; nearly all actives have a fitted effect of over 50% in size
Summary of the method: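 Cytotoxicity counter screen: VDR-bla cells, 16 h compound exposure at 37C, 5% CO2; CellTiter-Glo luminescence, 30 min RT, same wells as bla read.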

[9] = qHTS assay to identify small molecule antagonists of the vitamin D receptor (VDR) signaling pathway - cell viability counter screen (AID 743225); further: nearly all actives have a fitted effect of over 50% in size
Summary of the method: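 Parallel cytotoxicity test: VDR-UAS-bla HEK 293T, 3 nM (final) 1-alpha,25-dihydroxyvitamin D3 with test compound, 16 h, 37C. Endpoint is CellTiter-Glo luminescence in the same wells.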

[10] = qHTS assay to identify small molecule agonists of the NFkB signaling pathway (AID 1159509; active means well fitted curve in the direction sought with a large enough effect in the signal ratio in the repeat runs, not every such curve was filed as active; the % refers to the signal ratio; further: series mostly up to about 61 µM)
Summary of the method: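 Readout: FRET fluorescence, 405 nm excitation, 460/530 nm emission; beta-lactamase expression disrupts FRET. Cells: ME-180 stably carrying NF-kB-driven bla reporter. Compound exposure 5 hr, 37 C, 5% CO2.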

[11] = qHTS assay to identify small molecule agonists of the NFkB signaling pathway - cell viability counter screen (AID 1159515; calls by dose curve; further: series mostly up to about 61 µM; nearly all actives have a fitted effect of over 55% in size)
Summary of the method: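 ME-180 NFkB-bla cells, 2,000/well; overnight attach; compound 5 hr, 37 C/5% CO2; LiveBLAzer substrate 1.5 hr RT; then CellTiter-Glo in same wells, 30 min RT, luminescence read.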

[12] = qHTS assay to identify small molecule agonists of the endoplasmic reticulum stress response signaling pathway (AID 1159516; active means well fitted activation curve with a large enough effect in the signal ratio in the repeat runs, not every such curve was filed as active; the % refers to the signal ratio)
Summary of the method: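 HeLa ESRE-bla reporter line; cpd 5 h, 37 C/5% CO2; LiveBLAzer B/G FRET substrate 2 h RT; ex 405, em 460/530 nm.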

[13] = qHTS assay to identify small molecule agonists of the endoplasmic reticulum stress response signaling pathway - cell viability counter screen (AID 1159517; calls by dose curve)
Summary of the method: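 After overnight attachment, ESRE-bla HeLa cells were treated with Tox21 library compounds for 5 hr. CellTiter-Glo luminescence, read 30 min post-addition at room temperature, reported viability.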

[14] = qHTS assay to identify small molecule antagonists of the retinoid-related orphan receptor gamma (ROR-gamma) signaling pathway - cell viability counter screen (AID 1159520); further: nearly all actives have a fitted effect of over 50% in size
Summary of the method: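 Cytotoxicity was read from cellular ATP (CellTiter-Glo luminescence) after 16 hr at 37 C with 1 uM doxycycline induction. The inducer was added 2 hr after compound transfer to Tet-on ROR gamma CHO cells.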

[15] = target: Nuclear receptor ROR-gamma (Homo sapiens) (UniProt P51449); assay: qHTS assay to identify small molecule antagonists of the retinoid-related orphan receptor gamma (ROR-gamma) signaling pathway (AID 1159521)
Summary of the method: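 Decreased RORE-driven luciferase luminescence indicates antagonism. Tet-on RORγ CHO cells received compound, then 1 uM final doxycycline 2 h later; signal read after 16 h incubation.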

[16] = qHTS assay to identify small molecule agonists of the AP-1 signaling pathway - cell viability counter screen (AID 1159525; calls by dose curve; further: nearly all actives have a fitted effect of over 55% in size)
Summary of the method: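 Intracellular ATP by Cell Titer Glo luminescence (30 min, RT) in the same ME-180 AP-1-bla wells after the 5 h compound exposure at 37 °C. Normalised to tetra n-octyl ammonium bromide and DMSO controls.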

[17] = qHTS assay to identify small molecule agonists of the AP-1 signaling pathway (AID 1159526; calls by dose curve)
[18] = target: Bile acid receptor (Homo sapiens) (UniProt Q96RI1); assay: qHTS assay to identify small molecule antagonists of the farnesoid-X-receptor (FXR) signaling pathway (AID 743217; active means well fitted inhibition curve with a large enough effect in the signal ratio in the repeat runs, not every such curve was filed as active; the % refers to the signal ratio)
Chain of Bile acid receptor (Homo sapiens) (Q96RI1 whole entry, looked up): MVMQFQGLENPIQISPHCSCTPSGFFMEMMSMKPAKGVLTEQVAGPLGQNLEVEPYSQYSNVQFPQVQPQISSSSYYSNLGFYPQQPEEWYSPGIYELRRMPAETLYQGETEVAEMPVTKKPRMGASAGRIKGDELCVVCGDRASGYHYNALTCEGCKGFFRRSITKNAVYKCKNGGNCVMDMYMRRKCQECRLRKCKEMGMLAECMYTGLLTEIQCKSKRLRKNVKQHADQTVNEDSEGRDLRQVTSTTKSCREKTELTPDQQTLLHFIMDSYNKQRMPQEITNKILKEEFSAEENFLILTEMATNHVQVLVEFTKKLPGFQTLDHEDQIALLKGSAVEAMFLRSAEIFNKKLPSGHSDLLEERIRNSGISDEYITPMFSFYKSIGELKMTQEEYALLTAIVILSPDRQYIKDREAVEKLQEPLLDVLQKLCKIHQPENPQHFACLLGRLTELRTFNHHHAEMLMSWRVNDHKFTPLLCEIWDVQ
Summary of the method: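 Read-out: beta-lactamase FRET fluorescence (LiveBLAzer B/G substrate, 2 h, room temperature) in GeneBLAzer FXR-UAS-bla HEK 293T cells. Compounds were co-dosed with 50 uM chenodeoxycholic acid (final) and incubated 16 h at 37 °C.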

[19] = target: Bile acid receptor (Homo sapiens) (UniProt Q96RI1); assay: qHTS assay to identify small molecule agonists of the farnesoid-X-receptor (FXR) signaling pathway (AID 743220; active means well fitted activation curve with a large enough effect in the signal ratio in the repeat runs, not every such curve was filed as active; the % refers to the signal ratio)
Summary of the method: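 FXR-UAS-bla HEK 293T cells carrying a UAS-driven beta-lactamase reporter were plated for 5 h at 37C/5% CO2, then exposed to DMSO-dissolved Tox21 10K compounds for 16 h at 37C. A LiveBLAzer B/G FRET substrate was loaded for 2 h at room temperature before fluorescence reading.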

Measured: Potency

COc1ccc(C)cc1N
not listed: [18] | [19]
inactive: all other assays above

C=CCc1ccc(OC)c(OC)c1
not listed: [5] | [7]
inactive: all other assays above

O=c1[nH]cnc2[nH]ncc12
not listed: [18] | [19]
inactive: all other assays above

c1ccc2c(c1)Cc1ccccc1-2
not listed: [2]
inactive: all other assays above

CCCCCCCO
not listed: [2] | [18] | [19]
inactive: all other assays above

COCCCN
not listed: [7] | [18] | [19]
inactive: all other assays above

CNC(=S)N(C)C
not listed: [2] | [18] | [19]
inactive: all other assays above

CN/C(=C\[N+](=O)[O-])NCCSCc1csc(CN(C)C)n1
not listed: [6] | [7] | [18] | [19]
inactive: all other assays above

CCCCCCCC=O
not listed: [2] | [5] | [18] | [19]
inactive: all other assays above

Cc1ccc2ncccc2c1
not listed: [6] | [7] | [18] | [19]
inactive: all other assays above

CCCCCCCCCCCCCCCCO
not listed: [5] | [18] | [19]
inactive: all other assays above

CC(=O)OCCOC(C)=O
not listed: [2] | [5] | [18] | [19]
inactive: all other assays above

O=C(O)c1ccccc1C(=O)O
not listed: [5] | [6] | [7] | [18] | [19]
inactive: all other assays above

Cc1ccc(C(C)C)c(O)c1
not listed: [5] | [8] | [18] | [19]
inactive: all other assays above

CCOCC(=O)O
not listed: [18] | [19]
inactive: all other assays above

COCCOC(=O)c1ccccc1C(=O)OCCOC
not listed: [5] | [18] | [19]
inactive: all other assays above

CCO[Si](CCC#N)(OCC)OCC
not listed: [2] | [5] | [6] | [7]
inactive: all other assays above

C=CC(C)CCCC(C)(C)O (configuration not stated)
not listed: [18] | [19]
inactive: all other assays above
